Bioassay records from PubChem.
IDE exosite inh: exo-site inhibitors of human IDE, primary screen, biochemical, fluorescence anisotropy, probe displacement; 6.3% of 17,000 active; purified IDE, FL-6b probe fluorescence polarization; hits give low values; z-score at 20 µM;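 active = z-score of -3 or lower, meaning strong loss of probe binding signal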;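 also: His-tagged human IDE residues 42-1019 made in E. coli with 30 nM FL-6b probe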
Numbers without * were called inactive. The entries come from a sample that favours hits as a whole.

SMILES | IDE exosite inh
Cc1ccc(S(=O)(=O)N(C)C[C@@H]2OCCCC[C@@H](C)Oc3ccc(NC(=O)c4ccncc4)cc3C(=O)N([C@@H](C)CO)C[C@H]2C)cc1 | 1.4
O=S(=O)(Cc1ccccc1)N1CCCCN2[C@H](C1)[C@@H](c1ccc(C#Cc3ccccc3)cc1)[C@@H]2CO | -1.9
COc1cccc(C#Cc2ccc3c(c2)[C@H]2[C@H](CCN2C(=O)Cc2ccccc2)[C@@H](CO)N3C)c1 | 2.6
COCC(=O)N1CCCCN2[C@@H](CO)[C@@H](c3ccc(-c4ccc(OC)cc4)cc3)[C@@H]2C1 | 0.41
Cc1ccc(-c2ccc([C@H]3[C@@H](CO)N4C(=O)CN(C(=O)c5ccccc5)C[C@@H]34)cc2)cc1 | 1.3
Cc1ccccc1-c1ccc([C@@H]2[C@H]3CN(C(=O)c4ccncc4)CC(=O)N3[C@H]2CO)cc1 | -14*
CC(C)C#Cc1ccc([C@@H]2[C@H](CO)N3C(=O)CN(C(=O)Cc4cccnc4)C[C@@H]23)cc1 | 4.9
COc1cccc(NC(=O)N2CC(=O)N3[C@H](C2)[C@H](c2ccc(Br)cc2)[C@@H]3CO)c1 | 2.2
O=C1CN(S(=O)(=O)Cc2ccccc2)C[C@H]2[C@@H](c3ccc(C#Cc4ccccc4)cc3)[C@@H](CO)N12 | -3.5*
O=C(Nc1ccccc1F)N1CCCCN2[C@H](CO)[C@@H](c3ccc(C#Cc4ccccc4)cc3)[C@@H]2C1 | -0.69
O=C(Nc1ccc2c(c1)[C@@H]1C[C@H](CC(=O)N3CCOCC3)O[C@@H](CO)[C@@H]1O2)Nc1ccccc1F | -0.75
O=C(NCCN1CCCCC1)[C@@H]1N[C@@H]2c3ccc(-c4cccnc4)c(=O)n3C[C@@H]2[C@H]1CO | -0.36
C[C@H](CO)N1C[C@H](C)[C@H](CN(C)Cc2ccc3c(c2)OCO3)Oc2ncc(-c3cccc(C(F)(F)F)c3)cc2C1=O | 0.96
Cc1cccc(-c2ccc(C3[C@@H]4CNC[C@H]3N4)cc2)c1 (some centres not stated) | 0.37
Cc1cccc(-c2ccc([C@H]3[C@@H](CO)N4CCCCN(S(=O)(=O)c5ccccc5F)C[C@H]34)cc2)c1 | -3.5*
OC[C@@H]1[C@H](c2ccc(C#CC3CCCC3)cc2)[C@H]2CN(CCC(F)(F)F)CCCCN12 | 2.5
COc1ccc(C#Cc2ccc([C@H]3[C@H](CO)N4CCCCN(C)C[C@@H]34)cc2)cc1 | 0.046
CN(C)C(=O)C[C@@H]1C[C@@H]2c3cc(NC(=O)c4cccnc4)ccc3O[C@@H]2[C@@H](CO)O1 | -1.1
COc1ccc(-c2ccc([C@H]3[C@H](CO)N4CCCCN(C(=O)NC(C)C)C[C@@H]34)cc2)cc1 | -7.3*
COc1ccccc1-c1ccc([C@@H]2[C@@H](CO)N3CCCCN(Cc4ccncc4)C[C@H]23)cc1 | -4.2*
CCCNC(=O)N1CC(=O)N2[C@H](CO)[C@@H](c3ccc(-c4ccc(C)cc4)cc3)[C@@H]2C1 | -0.42
CN(C)C(=O)c1cccc(-c2ccc([C@H]3[C@H]4CN(CC5CCOCC5)CCCCN4[C@H]3CO)cc2)c1 | 1.9
COc1cccc(-c2ccc([C@@H]3[C@@H](CO)N4CCCCN(S(=O)(=O)c5cccs5)C[C@H]34)cc2)c1 | 0.67
COCC#Cc1ccc([C@H]2[C@@H](CO)N3C(=O)CN(C(=O)Nc4ccccc4F)C[C@@H]23)cc1 | -0.28
O=C(Nc1ccc(F)cc1)N1CC(=O)N2[C@@H](CO)[C@H](c3ccc(C#Cc4cccnc4)cc3)[C@@H]2C1 | 0.2
SMILES | IDE exosite inh
O=C(C1CCCCC1)N1CC(=O)N2[C@H](CO)[C@@H](c3ccc(C#CCc4ccccc4)cc3)[C@@H]2C1 | -2.7
O=C(NC1CCCC1)N1CC(=O)N2[C@H](C1)[C@@H](c1ccc(-c3cccnc3)cc1)[C@@H]2CO | -5.8*
O=C(NC1CCCCC1)N1CC(=O)N2[C@H](CO)[C@H](c3ccc(/C=C/c4ccccc4)cc3)[C@H]2C1 | -6.7*
O=C(c1cnccn1)N1CC(=O)N2[C@H](CO)[C@H](c3ccc(C4=CCCCC4)cc3)[C@@H]2C1 | 0.13
O=C(C1CCCC1)N1CC(=O)N2[C@H](CO)[C@H](c3ccc(-c4ccccc4F)cc3)[C@@H]2C1 | -3.6*
CO[C@@H](CN(C)Cc1cc(F)ccc1F)[C@@H](C)CN([C@@H](C)CO)S(=O)(=O)c1ccc(C)cc1 | 0.15
C[C@H](O)C#Cc1ccc([C@H]2[C@@H](CO)N3CCCCN(C(=O)c4ccc5c(c4)OCO5)C[C@@H]23)cc1 | 0.27
O=C(C1CCOCC1)N1CC(=O)N2[C@@H](CO)[C@@H](c3ccc(C#CCc4ccccc4)cc3)[C@@H]2C1 | -1.1
COc1ccc(-c2ccc([C@H]3[C@@H](CO)N4C(=O)CN(C(=O)c5cccnc5)C[C@@H]34)cc2)cc1 | 2.7
CS(=O)(=O)N1CC(=O)N2[C@@H](CO)[C@H](c3ccc(C#Cc4cccc(F)c4)cc3)[C@@H]2C1 | -2.9
CC(=O)NC[C@H]1[C@H](c2ccc(-c3ccccc3F)cc2)[C@H](CO)N1C(C)=O | 3.9
CO[C@@H]1CN(C)C(=O)c2cc(NC(=O)C3CCCCC3)ccc2OC[C@@H](C)N(C(=O)c2ccccc2)C[C@@H]1C | 0.019
CCCC#Cc1ccc([C@@H]2[C@@H](CO)N3CCCCN(S(C)(=O)=O)C[C@@H]23)cc1 | 3.7
O=C(C[C@H]1CC[C@H]2[C@@H](COC[C@@H](O)CN2C(=O)c2ccncc2)O1)Nc1ccc(-c2ccccc2)cc1 | -1.5
